Test results: PubChem BioAssay (EPA / NIEHS)
Inconclusive results are not listed. Active and inactive are the calls of the source. How the source made its calls: active means hit-call score of the fitted dose curve at least 0.9, where 1 is the maximum; inconclusive means response in the unintended direction; inactive means score below 0.9.

Read-out: Cytochrome P450 2B6 (Homo sapiens) (UniProt P20813)
Assay: CLD_CYP2B6_48hr: CellzDirect (CLD) Gene Expression Assay for xenobiotic metabolism (CYP2B6) at 48 hours (AID 2283699);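 further: actives raise transcript level above DMSO so potency reflects induction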
Method: CLD_48hr is a cell-based, multiplexed-readout assay that uses hepatocyte, a human liver primary cell, with measurements taken at 48 hours after chemical dosing in a 96-well plate.CLD_CYP2B6_48hr is one of 16 assay component(s) measured or calculated from the CLD_48hr assay. It is designed to make measurements of mRNA induction, a form of inducible reporter, as detected with chemiluminescence signals by Quantitative Nuclease Protection Assay (qNPA) technology.Data from the assay component CLD_CYP2B6_48hr was analyzed at the endpoint, CLD_CYP2B6_48hr, in the positive analysis fitting direction relative to DMSO as the negative control and baseline of activity. Using a type of inducible reporter, gain-of-signal activity can be used to understand changes in the reporter gene as they relate to the gene CYP2B6. Furthermore, this assay endpoint can be referred to as a primary readout. To generalize the intended target to other relatable targets, this assay endpoint is annotated to the cyp intended target family, where subfamily is xenobiotic metabolism.
Human hepatocyte cultures were treated daily for two consecutive days with fresh dosing solutions containing appropriate concentrations of the 320 ToxCast chemicals (chemical identities were blinded to CellzDirect and other ToxCast collaborators), vehicle control (0.2% DMSO), and positive control inducers as summarized in Table 1. Due to the large number of treatment groups and chemicals examined, the ToxCast chemicals were divided into two groups (spanning two independent cultures of hepatocytes from separate donor preparations (Hu778: ToxCast plates 1 and 2; Hu776: ToxCast plates 3 and 4). Each preparation of human hepatocyte cultures was treated with respective vehicle control, medium only control, set of six positive controls/reference chemicals for the five hepatic receptor pathways, and a subset of eight of the ToxCast chemicals (indoxacarb, pyrithiobac-sodium, norflurazon, cyhalofop-butyl, methomyl, thiram, acetochlor, and propiconazole). These replicate data, coupled with internal replicates designed within the blinded ToxCast chemical library, provided additional data to evaluate interindividual differences between hepatocyte preparations and their potential impact on chemical profiles.Cell morphology and integrity were evaluated using phase-contrast microscopy as an indicator of hepatocyte cell health (Tyson & Green, 1987). Cultures for each treatment group (i.e., media, vehicle [0.2% DMSO], positive control inducers [multiple concentrations], and the ToxCast chemicals [multiple concentrations]) were observed and cell morphology was assessed relative to vehicle control cultures at each harvest time point (0, 6, 24, or 48 h). […] Images were evaluated at the conclusion of the study to assess changes in cell integrity and account for the effects of chemical exposure on uncharacteristic changes in concentration-dependent gene expression profiles. The results from these determinations of apparent cytotoxicity were annotated (yes/no) alongside the corresponding qNPA data for reference.At the conclusion of each treatment period, hepatocyte cultures (96-well) were washed with 1 volume of HBSS, lysed by addition of 25 ul ArrayPlate lysis buffer (HTG, Tucson, AZ), and 70 ul/well of Denaturation Oil, denatured by incubation at 95C for 10 min, and frozen at approximately -70C until analysis by nuclease protection assay (qNPA) (Roberts et al., 2007). For qNPA analysis, cell lysates were thawed at 50C for approximately 30 min, qNPA probes were added, and samples were incubated at 95C for 10 min to begin the detection process by denaturing the target RNA, dissociating the duplexes and secondary structure hybridization. At the conclusion of the hybridization period, S1 nuclease reagent was added to each sample to digest all nonprotected nucleotides at 50C for 60-90 min. […]

Compound	AC50	outcome
COc1cc(Cl)c(OC)cc1Cl	0.0752 µM (active)	
CC1(C)C(C(=O)OC(C#N)c2cccc(Oc3ccccc3)c2)C1(C)C (stereo not given)	4.06 µM (active)	
O=P(O)(O)CCCl		inactive
N#CN=C1SCCN1Cc1ccc(Cl)nc1	9.25 µM (active)	
CS(=O)(=O)c1ccc(C(=O)C2C(=O)CCCC2=O)c([N+](=O)[O-])c1		inactive
CC(C)(C)C(=O)C(Oc1ccc(Cl)cc1)n1cncn1 (stereo not given)	3.31 µM (active)	
COc1ccc(-c2ccccc2)cc1NNC(=O)OC(C)C		inactive
COP(=S)(OC)Oc1ccc([N+](=O)[O-])c(C)c1	2.67 µM (active)	
CCOP(=S)(OCC)Oc1nc(Cl)n(C(C)C)n1	0.427 µM (active)	
CCC(C)n1c(=O)[nH]c(C)c(Br)c1=O (stereo not given)	3.28 µM (active)	
Nc1c(Cl)c(Cl)nc(C(=O)O)c1Cl		inactive
CCN(CC)c1nc(C)cc(OP(=S)(OC)OC)n1	0.684 µM (active)	
Cc1c(COC(=O)[C@@H]2[C@H](/C=C(\Cl)C(F)(F)F)C2(C)C)cccc1-c1ccccc1	3.39 µM (active)	
CCCCC(O)(Cn1cncn1)c1ccc(Cl)cc1Cl (stereo not given)	0.63 µM (active)	
COC(=O)N(C(=O)N1CO[C@@]2(C(=O)OC)Cc3cc(Cl)ccc3C2=N1)c1ccc(OC(F)(F)F)cc1	0.505 µM (active)	
COC(=O)NC(=S)Nc1ccccc1NC(=S)NC(=O)OC	20 µM (active)	
Cc1cc(C)nc(Nc2ccccc2)n1	1.61 µM (active)	
CCOc1nc(F)cc2nc(S(=O)(=O)Nc3c(Cl)cccc3Cl)nn12	7.88 µM (active)	
CCOc1cc(C(C)(C)C)ccc1C1COC(c2c(F)cccc2F)=N1 (stereo not given)	2.11 µM (active)	
CCCN(CC)CC1COC2(CCC(C(C)(C)C)CC2)O1 (stereo not given)		inactive

Compound	AC50	outcome
OC(c1ccc(Cl)cc1)(c1ccc(Cl)cc1)C(Cl)(Cl)Cl	4.47 µM (active)	
O=C(Nc1ccccc1-c1ccc(Cl)cc1)c1cccnc1Cl	1.89 µM (active)	
CC1(C)CON(Cc2ccccc2Cl)C1=O	3.23 µM (active)	
CCOC(=O)C(C)OC(=O)c1cc(Oc2ccc(C(F)(F)F)cc2Cl)ccc1[N+](=O)[O-] (stereo not given)	20 µM (active)	
CCCCOCN(C(=O)CCl)c1c(CC)cccc1CC	2.5 µM (active)	
Clc1cccc(C(Cl)(Cl)Cl)n1	1.47 µM (active)	
CCSC(=O)N1CCCCCC1	0.378 µM (active)	
COC(=O)c1c(C(F)F)nc(C(F)(F)F)c(C2=NCCS2)c1CC(C)C	0.378 µM (active)	
COC(=O)NS(=O)(=O)c1ccc(N)cc1		inactive
CC(C)N1C(=O)N(c2ccccc2)CSC1=NC(C)(C)C	4.31 µM (active)	
CC(C)Nc1nc(Cl)nc(NC(C)C)n1	3.11 µM (active)	
CCCC(=NOCC)C1=C(O)CC(CC(C)SCC)CC1=O (stereo not given)		inactive
CC(C)C1(C)N=C(c2ncccc2C(=O)O)NC1=O (stereo not given)	0.000587 µM (active)	
CC(C)NC(=O)N1CC(=O)N(c2cc(Cl)cc(Cl)c2)C1=O	3.92 µM (active)	
N#Cc1c[nH]cc1-c1cccc2c1OC(F)(F)O2	2.54 µM (active)	
CCN(CC)C(=O)C(C)Oc1cccc2ccccc12 (stereo not given)	6.33 µM (active)	
CCCCC(C#N)(Cn1cncn1)c1ccc(Cl)cc1 (stereo not given)	4.45 µM (active)	
CC1(C)C(C=C(Cl)Cl)C1C(=O)OC(C#N)c1cccc(Oc2ccccc2)c1 (stereo not given)	6.46 µM (active)	
CS(=O)(=O)c1cc(C(F)(F)F)ccc1C(=O)c1cnoc1C1CC1	9.48 µM (active)	
C=CCOC(=O)C(C)(C)OC(=O)c1cc(-n2c(=O)cc(C(F)(F)F)n(C)c2=O)ccc1Cl	0.168 µM (active)	
